Compound activity from PubChem BioAssay.
In the library only some 15% were active in any assay of this set; here they are far more common.
TDP1 cell CPT: qHTS for Inhibitors of human tyrosyl-DNA phosphodiesterase 1 (TDP1): qHTS in cells in presence of CPT; chicken DT40 Tdp1-/-;hTDP1 cells + 20 nM CPT, ATP luminescence, 48 h; hit rate 12% among 420,000; Potency, µM (highest dose often 46.2 µM), for inactives: at the top dose activity change, negative = growth inhibition, most hits filed as inhibitors; note: nearly all actives have a fitted effect of over 55% in size
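Cell growth measured by CellTiter-Glo luminescence after a minimum 48 h, 37 C compound exposure with 20 nM CPT in Tdp1-knockout DT40 cells stably expressing hTDP1, seeded 400/well; qHTS titration format.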
12-LOX inh: Primary qHTS assay for inhibitors of human arachidonate 12S-lipoxygenase (ALOX12): Round 2. Polyunsaturated fatty acid lipoxygenase ALOX12 (Homo sapiens), P18054. purified 12hLO, xylenol orange hydroperoxide absorbance. Potency, µM (titrated, usually from 108 µM), for inactives: top-dose activity change, negative = inhibition, actives largely listed as inhibitors. hit rate 1.1% among 580,000. AID 1671190, 2021
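Hydroperoxide product was detected by ferrous iron/xylenol orange as the 573 to 405 nm absorbance ratio. Arachidonic acid at 40 uM (final) was turned over for 30 min at room temperature by 150 nM human 12hLO, pH 7.0 Hepes buffer, after 15 min compound preincubation.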
TDP1 cell noCPT: qHTS for Inhibitors of human tyrosyl-DNA phosphodiesterase 1 (TDP1): qHTS in cells in absence of CPT. DT40 Tdp1-/- hTDP1 cells, no CPT, ATP luminescence, 48 h. Potency, µM (highest dose often 46.2 µM), for the others: at the top dose activity change, negative = growth inhibition, actives largely listed as inhibitors. hit rate 15% among 420,000; note: nearly all actives have a fitted effect of over 55% in size
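Chicken DT40 Tdp1-/- cells stably complemented with human TDP1 were seeded at 400 cells/well with DMSO in place of 20 nM camptothecin. After compound pinning, cells grew at least 48 hr at 37 °C; viability read by CellTiter-Glo luminescence.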
Gal4-VP16 FLuc: VP16 counterscreen qHTS for inhibitors of ROR gamma transcriptional activity. AID 2546, 2010. hit rate 3.5% among 310,000. Drosophila S2 Gal4-VP16 UAS-luciferase, luminescence, 20 h. Potency, µM (doses to about 53.6 µM), without a hit: at the top dose activity, negative = inhibition, most hits filed as inhibitors;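 note: Gal4-VP16 expression switched on by copper sulfate through the metallothionein promoter; nearly all actives have a fitted effect of over 50% in size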
ELG1 DNA repair: qHTS screen for small molecules that inhibit ELG1-dependent DNA repair in human embryonic kidney (HEK293T) cells expressing luciferase-tagged ELG1. hit rate 2.3% among 330,000. HEK293T ELG1-luciferase reporter, luminescence, 16 h; DNA damage induced by 5-fluorouridine. AID 504467, 2011. Potency, µM (series often up to 46.1 µM), without a hit: at the top dose activity change, negative = inhibition, most hits filed as inhibitors; note: nearly all actives have a fitted effect of over 55% in size
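HEK293T cells expressing luciferase-tagged ELG1 (2,000/well) received 5-Fluorouridine plus compound or DMSO for 16 hr at 37 °C. Luciferase was read by ONE-Glo luminescence after 30 min at room temperature.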
RORgamma inh: qHTS for inhibitors of ROR gamma transcriptional activity; Nuclear receptor ROR-gamma (Mus musculus), P51450; Drosophila S2 Gal4-RORgamma UAS-luciferase reporter, 20 h; Potency, µM (top dose mostly 53.6 µM), for the others: at the highest dose activity change, negative = inhibition, most hits filed as inhibitors; hit rate 5.4% among 310,000; AID 2551, 2010; note: nearly all actives have a fitted effect of over 60% in size
Target sequence (P51450 whole entry, looked up, the tested form may be a part): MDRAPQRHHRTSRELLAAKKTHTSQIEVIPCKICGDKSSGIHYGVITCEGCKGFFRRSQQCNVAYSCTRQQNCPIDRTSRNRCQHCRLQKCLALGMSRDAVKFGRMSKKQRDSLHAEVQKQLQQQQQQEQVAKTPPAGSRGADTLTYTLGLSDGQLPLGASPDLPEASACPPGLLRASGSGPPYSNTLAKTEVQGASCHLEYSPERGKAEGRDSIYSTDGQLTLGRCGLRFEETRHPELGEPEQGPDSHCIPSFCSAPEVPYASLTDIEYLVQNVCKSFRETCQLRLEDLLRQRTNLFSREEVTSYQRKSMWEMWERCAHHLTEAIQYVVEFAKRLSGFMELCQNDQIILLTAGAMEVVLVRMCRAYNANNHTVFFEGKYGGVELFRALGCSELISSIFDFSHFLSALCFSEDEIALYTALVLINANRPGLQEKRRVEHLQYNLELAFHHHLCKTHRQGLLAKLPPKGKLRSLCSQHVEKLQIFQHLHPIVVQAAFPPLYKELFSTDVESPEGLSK
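In this cell-based reporter format, copper sulfate (700 uM final) drives Gal4–ROR gamma fusion expression from a metallothionein promoter in Drosophila Schneider cells; compounds preincubated 1 hr, reporter read after 20 hr at ambient temperature.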
* marks the source's active call; other numbers are inactive results. Calls come from the whole dose curve; as a rule, active = well fitted curve in the direction sought with a large enough effect; inconclusive = small, poorly fitted or top-dose-only effect, or another doubt; inactive = no such curve, though single readings can be large; an effect the other way counts as inactive or inconclusive. % is set by controls: 0 for no effect and ±100 for the full control effect; potency is the fitted concentration of half-maximal effect.

What do the screens show for `CCN1CCCC1CNC(=O)CCC1CCN(Cc2cn(CC)c3ccccc23)CC1` (stereo not drawn)?
12-LOX inh: -1%

What do the screens show for `Cc1cccc(NC(=O)c2cnc3ccccc3n2)n1`?
12-LOX inh: 1%

How did CCOc1cc(-c2c(C)c(CC)nc(N)c2C#N)ccc1O do in these assays?
TDP1 cell CPT: -15%; 12-LOX inh: 0%; TDP1 cell noCPT: inconclusive; Gal4-VP16 FLuc: -1%; ELG1 DNA repair: -14%; RORgamma inh: -11%

What do the screens show for `CCOc1ccc(NC(=O)CSc2nnc(-c3ccncc3)n2-c2ccccc2)cc1`?
TDP1 cell CPT: -1%; 12-LOX inh: -6%; TDP1 cell noCPT: -12%

Results for CCCCCc1c(-c2cccc(OC)c2)ncn1CCc1ccccc1OC ?
TDP1 cell CPT: 8.2µM*; 12-LOX inh: -66%; TDP1 cell noCPT: 7.3µM*

Results for Cc1nc(-n2nc(C)c(Cc3ccc4c(c3)OCO4)c2C)sc1C(=O)Nc1cccc(Cl)c1 ?
TDP1 cell CPT: inconclusive; 12-LOX inh: -16%; TDP1 cell noCPT: 16µM*

How did O=C(/C=C/c1cn(-c2ccccc2)nc1-c1cccnc1)c1ccco1 do in these assays?
TDP1 cell CPT: 15µM*; 12-LOX inh: 9%; TDP1 cell noCPT: 10µM*; Gal4-VP16 FLuc: inconclusive; ELG1 DNA repair: 0%; RORgamma inh: 6.3µM*

What do the screens show for `O=C(COc1ncnc2sc3c(c12)CCC3)N1CCCc2ccccc21`?
12-LOX inh: -16%

Results for O=C(NCc1cccs1)C1CC(c2ccc(Cl)cc2)=NO1 (stereo not drawn) ?
TDP1 cell CPT: 13µM*; 12-LOX inh: 4%; TDP1 cell noCPT: 12µM*; Gal4-VP16 FLuc: 4%; ELG1 DNA repair: inconclusive; RORgamma inh: 23%

How did CCc1nnc(NC(=O)CSc2nnc(CNC(=O)c3cc(OC)c(OC)c(OC)c3)o2)s1 do in these assays?
TDP1 cell CPT: 5%; 12-LOX inh: 0%; TDP1 cell noCPT: 23%; Gal4-VP16 FLuc: -16%; ELG1 DNA repair: 7%; RORgamma inh: -16%

What do the screens show for `COc1ccc(C(=O)N2CCC[C@H]2c2nc(-c3ccc(F)cc3)no2)c(OC)c1`?
12-LOX inh: 18%

Results for Cc1n[nH]c(=S)n1-c1ccccc1 ?
TDP1 cell CPT: -14%; 12-LOX inh: inconclusive; TDP1 cell noCPT: -14%; Gal4-VP16 FLuc: -20%; ELG1 DNA repair: 5%; RORgamma inh: inconclusive

What do the screens show for `Cc1ccc(OCC(=O)Nc2ccc(S(=O)(=O)Nc3nccs3)cc2)cc1`?
12-LOX inh: -4%

What do the screens show for `CC(C)c1nc(SCC(=O)Nc2ccc3c(c2)OCCO3)c2c(=O)n(C)c(=O)n(C)c2n1`?
TDP1 cell CPT: inconclusive; 12-LOX inh: 20%; TDP1 cell noCPT: inconclusive; Gal4-VP16 FLuc: -2%; ELG1 DNA repair: -5%; RORgamma inh: 4%

How did CCCCOc1ccc(C(O)C(CN2CCCCC2)c2ccccc2)cc1 (stereo not drawn) do in these assays?
TDP1 cell CPT: 23µM*; 12-LOX inh: inconclusive; TDP1 cell noCPT: 23µM*; Gal4-VP16 FLuc: -1%; ELG1 DNA repair: -3%; RORgamma inh: -11%
